Values joined by “and” are separate entries in the source; they are usually repeats but may differ in a detail not shown here. Equal values may be shown once. Results filed as inconclusive are left out. Some compounds were tested as several samples or in several runs, with calls that do not always agree. Active and inactive are the calls of the source. The calls were made as follows: active = hit-call score of the fitted dose curve at least 0.9, where 1 is the maximum; inconclusive = response in the unintended direction; inactive = score below 0.9.

The target of assay [1] is Norway rat Vesicular Monoamine Transporter (VMAT2), neurotransmitter transporter, Slc18a2 (gene 25549) (UniProt Q01827). Kind of assay: NVS_TR_rVMAT2: NovaScreen (NVS) Transporter Assay for Norway rat Vesicular Monoamine Transporter (VMAT2), neurotransmitter transporter (AID 2283376).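 Also: actives lower the bound radioligand signal below the DMSO level.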 An outline of the steps:
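Tissue: rat forebrain extract. Format: competitive radioligand binding, cell-free. Timepoint: 1 h. Readout: filter radiodetection/scintillation. Screen: 25 uM in duplicate, then concentration series for actives. Baseline: DMSO.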

Assay [2] can be described thus: TOX21_p53_BLA_p2_viability: Viability Assessment in the Tox21 HCT-116 p53 Agonism Beta-lactamase Assay, Phase 2 (AID 2283591).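 Also: compound exposure lasted 16 h at 37 °C; actives lower the ATP signal meaning cytotoxicity.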 The method, boiled down: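 Cytotoxicity readout: CellTiter-Glo ATP luminescence, 30 min at room temperature, after the beta-lactamase read. Cells were HCT116 exposed 16 h at 37C to compounds pin-transferred at 217-fold dilution from DMSO stocks.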

Assay [3] has as its target Cellular tumor antigen p53 (Homo sapiens) (UniProt P04637). Nature of the assay: TOX21_p53_BLA_p2_ratio: Tox21 HCT-116 p53 Agonism Beta-lactamase Assay, Ratio, Phase 2 (AID 2283592). An outline of the steps:
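HCT116 cells carrying a p53-responsive beta-lactamase reporter were plated, incubated 5 h at 37C, then dosed with compounds in DMSO (217-fold dilution) for 16 h. CCF4-AM substrate was added for 2 h at room temperature; the 460/530 nm emission ratio gave gain-of-signal activity relative to DMSO.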

A short description of assay [4]: TOX21_p53_BLA_p3_viability: Viability Assessment in the Tox21 HCT-116 p53 Agonism Beta-lactamase Assay, Phase 3 (AID 2283593).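 Also: cells exposed to compound for 16 h before reading.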 An outline of the steps:
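Cellular ATP was quantified by CellTiter-Glo luminescence, read after 30 min at room temperature. Beforehand, HCT116 cells (4000/well) received compound 5 h post-seeding, 217-fold diluted from DMSO, then incubated 16 h at 37C.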

Assay [5] concerns the target Cellular tumor antigen p53 (Homo sapiens) (UniProt P04637). Nature of the assay: TOX21_p53_BLA_p3_ratio: Tox21 HCT-116 p53 Agonism Beta-lactamase Assay, Ratio, Phase 3 (AID 2283596). The method, boiled down:
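HCT116 p53-bla cells (4000/well) given compound in DMSO (217-fold dilution) after 5 h, incubated 16 h at 37C. CCF4-AM substrate 2 h at room temperature; 460/530 nm emission ratio, gain fitted against DMSO.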

Assay [6] can be described thus: TOX21_p53_BLA_p4_viability: Viability Assessment in the Tox21 HCT-116 p53 Agonism Beta-lactamase Assay, Phase 4 (AID 2283597).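 Also: hits lower the luminescence signal meaning cytotoxicity.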 An outline of the steps:
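HCT116 p53-bla cells (4000/well) rested 5 h at 37C, then received compounds in DMSO (217-fold dilution) for 16 h at 37C, 5% CO2. CellTiter-Glo was added after the CCF4-AM read, and luminescence was read after 30 min at room temperature.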

The target of assay [7] is Cellular tumor antigen p53 (Homo sapiens) (UniProt P04637). Kind of assay: TOX21_p53_BLA_p5_ratio: Tox21 HCT-116 p53 Agonism Beta-lactamase Assay, Ratio, Phase 5 (AID 2283599). An outline of the steps: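 Beta-lactamase reporter ratio (blue 460 nm over green 530 nm, 405 nm excitation) after 2 h CCF4-AM loading, in HCT-116 cells exposed 16 h at 37 C to compounds pinned at 217-fold dilution. Increases relative to DMSO baseline scored.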
Cellular tumor antigen p53 (Homo sapiens), sequence (P04637 whole entry, looked up): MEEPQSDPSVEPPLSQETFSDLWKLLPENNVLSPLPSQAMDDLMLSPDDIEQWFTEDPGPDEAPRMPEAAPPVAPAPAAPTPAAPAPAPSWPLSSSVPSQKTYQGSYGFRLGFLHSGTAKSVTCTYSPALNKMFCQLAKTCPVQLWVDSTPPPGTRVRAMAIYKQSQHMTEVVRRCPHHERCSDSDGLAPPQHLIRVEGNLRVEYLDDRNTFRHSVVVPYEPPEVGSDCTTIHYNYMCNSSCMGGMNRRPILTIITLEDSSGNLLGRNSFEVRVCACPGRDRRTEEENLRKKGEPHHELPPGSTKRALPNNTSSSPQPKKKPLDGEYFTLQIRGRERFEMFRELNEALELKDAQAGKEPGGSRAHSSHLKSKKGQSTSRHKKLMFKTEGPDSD

Assay [8] can be described thus: TOX21_p53_BLA_p5_viability: Viability Assessment in the Tox21 HCT-116 p53 Agonism Beta-lactamase Assay, Phase 5 (AID 2283600). An outline of the steps: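 Cells were plated at 4000/well, rested 5 h at 37C, then given compounds in DMSO (217-fold dilution) for 16 h at 37C, 5% CO2. Following the CCF4-AM beta-lactamase read, CellTiter-Glo was added and luminescence was read after 30 min at room temperature.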

Assay [9] has as its target Cellular tumor antigen p53 (Homo sapiens) (UniProt P04637). Nature of the assay: TOX21_p53_BLA_p4_ratio: Tox21 HCT-116 p53 Agonism Beta-lactamase Assay, Ratio, Phase 4 (AID 2283601). An outline of the steps: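 Signal is the blue/green (460nm/530nm) ratio of cleaved versus uncleaved CCF4-AM substrate, read after 2 h substrate loading. Cells were HCT116 carrying the p53-responsive beta-lactamase reporter, dosed 16 h at 37C, 5% CO2; CellTiter-Glo measured in parallel.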

Norway rat Vesicular Monoamine Transporter (VMAT2), neurotransmitter transporter, Slc18a2 (gene 25549), sequence (Q01827 whole entry, looked up): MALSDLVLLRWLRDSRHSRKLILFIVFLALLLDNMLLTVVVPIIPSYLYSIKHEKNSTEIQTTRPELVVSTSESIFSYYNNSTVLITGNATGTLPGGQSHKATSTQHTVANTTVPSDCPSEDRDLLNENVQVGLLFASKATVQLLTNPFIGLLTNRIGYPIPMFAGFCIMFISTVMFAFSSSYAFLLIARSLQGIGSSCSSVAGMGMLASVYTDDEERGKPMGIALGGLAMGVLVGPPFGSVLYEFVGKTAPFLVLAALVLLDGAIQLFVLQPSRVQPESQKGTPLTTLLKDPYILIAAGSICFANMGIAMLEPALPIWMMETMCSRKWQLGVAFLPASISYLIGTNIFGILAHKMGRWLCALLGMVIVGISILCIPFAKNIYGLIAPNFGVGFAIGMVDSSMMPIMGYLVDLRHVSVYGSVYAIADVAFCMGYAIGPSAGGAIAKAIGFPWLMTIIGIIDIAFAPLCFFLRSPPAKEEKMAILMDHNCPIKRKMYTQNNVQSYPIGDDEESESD

As for `O=C1c2c(O)ccc(Nc3ccc(CCO)cc3)c2C(=O)c2c([N+](=O)[O-])ccc(O)c21`, the result in assay [1] was inactive.
Regarding `Cc1cc(C)c(C=O)c(C)c1`, the molecule was called inactive in assay [1].
On to `C[C@H](CN1CCOCC1)C(C(=O)N1CCCC1)(c1ccccc1)c1ccccc1`, for which the outcome in assay [2] was inactive.
Regarding `CCCC(=O)OC(C(Cl)(Cl)Cl)P(=O)(OC)OC` (configuration not stated), the outcome in assay [2], in assay [3], in [4], in [5], in assay [6] and in assay [7] was inactive. Besides, the result in assay [8] was inactive.
What is called AC50 is the concentration at which the activity in the assay is half-maximal. Turning to `C#C[C@]1(OC(=O)CCCCCC)CC[C@H]2[C@@H]3CCC4=CC(=O)CC[C@@H]4[C@H]3CC[C@@]21C`, the concentration at half-maximal activity (AC50) in assay [2] is 8.02 µM (active); in [4] it was 23 µM (active). Also, the outcome in assay [3], in assay [5], in [6], in assay [7], in assay [8] and in [9] was inactive.
Consider `O=C1C[C@@H]2OCC=C3CN4CC[C@]56c7ccccc7N1[C@H]5[C@H]2[C@H]3C[C@H]46` (tested in a mixture with another compound), for which the result in [2], in [3], in [4], in assay [5], in assay [6] and in assay [7] was inactive. In addition, the call in assay [8] and in [9] was inactive. The values for the AC50 in assay [4] and in assay [5] were 41.2 µM (active) and 36.6 µM (active), respectively.
Consider `CO[C@]12CC[C@@]3(C[C@@H]1[C@](C)(O)C(C)(C)C)[C@H]1Cc4ccc(O)c5c4[C@@]3(CCN1CC1CC1)[C@H]2O5`, for which the AC50 is 75 µM (active) in assay [2]; 70.3 µM (active) in assay [4]; 86.6 µM (active) in assay [5]; 60.6 µM (active) in assay [6]; 84.8 µM (active) in assay [9]. Also, the outcome in assay [3], in assay [7] and in [8] was inactive.
Consider `ClCCOCOCCCl`, for which the outcome in assay [2], in assay [3], in assay [4], in assay [5], in assay [6] and in assay [7] was inactive. For the same molecule, the result in assay [8] was inactive.
`BrCCCCCCBr`: the outcome in assay [2], in [3], in [4] and in [5] was inactive.
Regarding `COC(=O)c1cncn1C(C)c1ccccc1` (configuration not stated), the molecule was called inactive in assay [2], in assay [3], in assay [4], in assay [5], in assay [6] and in assay [7].
For `CCC1(CC)C(=O)NC(=O)N(C)C1=O`, the outcome in assay [2], in assay [3], in assay [4], in assay [5], in assay [6] and in assay [7] was inactive.
Regarding `Oc1cc[c]([Hg][Cl])cc1`, the AC50 in assay [2] is 20.9 µM (active) and 10.7 µM (active); in [3] it was 13.9 µM (active); in assay [4], 41.6 µM (active) and 18.9 µM (active); in assay [5], 30.1 µM (active) and 35.2 µM (active); in assay [6], 20.4 µM (active) and 9.85 µM (active); in assay [7] it was 39.2 µM (active) and 17.4 µM (active). In addition, the AC50 in assay [9] is 41 µM (active) and 19.2 µM (active). For the same molecule, the outcome in assay [3] was inactive.
As to `CC[C@H](N)c1ccccc1`, the molecule was called inactive in assay [2], in assay [3], in assay [4], in assay [5], in assay [6] and in assay [7].
For `[Cl][Hg][c]1ccccc1`, the AC50 in [2] was 0.576 µM (active); in assay [3], 0.553 µM (active); in assay [4], 2.88 µM (active); in assay [5], 8.93 µM (active); in [6] it was 0.624 µM (active); in assay [7], 10.9 µM (active). Besides, the values for the AC50 in assay [8] and in [9] were 2.95 µM (active) and 0.672 µM (active), respectively.
Consider `FC(F)(F)c1cccc(C2=CCN(CCc3ccc4ccccc4c3)CC2)c1`, for which the outcome in assay [2], in assay [3], in assay [4], in assay [5] and in assay [6] was inactive.
Regarding `Nc1ccc(Cc2ccc(N)c(Cl)c2)cc1Cl`, the outcome in [2], in [6], in [7], in [8] and in assay [9] was inactive. For the same molecule, the AC50 is 68.5 µM (active) in [3], 77.1 µM (active) in assay [4] and 71.5 µM (active) in assay [5].
In the case of `Cc1cc(C(C)(C)c2cc(C)c(O)c(C)c2)cc(C)c1O`, the AC50 in assay [2] is 44.8 µM (active); in [3], 20.7 µM (active); in assay [5], 18.8 µM (active); in assay [6], 57.2 µM (active); in assay [7], 58.5 µM (active); in assay [8] it was 83.3 µM (active). Besides, the AC50 in assay [9] is 74.3 µM (active). Besides, the molecule was called inactive in [4].
`CN(C)c1ccc(N)cc1`: the outcome in assay [2], in assay [4], in [5], in [6], in [7] and in [8] was inactive. Moreover, in assay [9], the outcome was inactive. Besides, the AC50 in [3] is 72 µM (active).
As to `CCOC(=S)S`, the outcome in assay [2], in assay [3], in [4], in [5], in assay [6] and in assay [7] was inactive. The outcome in assay [8] and in assay [9] was inactive. For the same molecule, in assay [5], the AC50 was 86.6 µM (active).
For `OCC(Cl)CCl` (configuration not stated), the molecule was classed as inactive in assay [2], in [3], in assay [4], in assay [5], in assay [6] and in assay [7]. In assay [8], the outcome was inactive.
For the molecule `Nc1ccncc1`, the molecule was called inactive in assay [2], in [3], in assay [4], in assay [5], in assay [6] and in assay [7]. Further, the outcome in [8] was inactive.
Regarding `O=C(O)/C=C\C(=O)O`, the result in [2], in assay [3], in [4], in assay [5], in [6] and in assay [7] was inactive. Further, the result in assay [8] and in [9] was inactive.
Regarding `C#CCN1CC(=O)N(COC(=O)C2C(C=C(C)C)C2(C)C)C1=O` (configuration not stated), the molecule was classed as inactive in assay [2], in assay [3], in [4], in [5] and in [6].
Consider `Fc1ccc(C(OCCN2CCN(CCCc3ccccc3)CC2)c2ccc(F)cc2)cc1`, for which the AC50 in assay [2] was 33 µM (active); in [3], 33.7 µM (active); in [4], 31 µM (active); in assay [5], 24.9 µM (active); in [6] it was 25.1 µM (active); in assay [7], 40.4 µM (active). Moreover, the AC50 in assay [8] is 38.4 µM (active); in [9], 39 µM (active).
As for `N#CCBr`, the call in assay [2], in assay [3], in [4] and in assay [5] was inactive.
Take `Nc1ccc([As](=O)(O)O)cc1`: the molecule was classed as inactive in [2], in assay [3], in assay [5], in assay [6], in [7] and in assay [8]. The result in [9] was inactive. For the same molecule, the AC50 in assay [3] is 35.1 µM (active); in [9] it was 42.1 µM (active).

Source of the values: PubChem BioAssay (EPA / NIEHS).
